Experimental data reported in PubChem BioAssay (NCI).
This is part of a sample that, as a whole, favours compounds with a hit. Of some 83,000 tested, about 20% had one in any assay.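 Treatment: one concentration, 48 hours, 96-well format. Scoring: percent growth, with anything below 10 considered active.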 Activity calls are given as the source filed them.

Legend:
Experiment in all cases: NCI-60 one-dose screen, 48 h (100 = growth as untreated, 0 = no growth, -100 = all killed)
[1] = tested on: SK-MEL-2 melanoma; details: 10 µM unless noted
[2] = tested on: EKVX NSCLC; details: 10 µM unless noted
[3] = tested on: SN12C renal; details: 10 µM unless noted
[4] = tested on: UO-31 renal; details: 10 µM unless noted
[5] = tested on: TK-10 renal; details: 10 µM unless noted
[6] = tested on: ACHN renal; details: 10 µM unless noted
[7] = tested on: CAKI-1 renal; details: 10 µM unless noted
[8] = tested on: A498 renal; details: 10 µM unless noted
[9] = tested on: CCRF-CEM leukemia; details: 10 µM unless noted
[10] = tested on: MOLT-4 leukemia; details: 10 µM unless noted
[11] = tested on: SR leukemia; details: 10 µM unless noted
[12] = tested on: RPMI-8226 leukemia; details: 10 µM unless noted
[13] = tested on: OVCAR-8 ovarian; details: 10 µM unless noted
[14] = tested on: OVCAR-5 ovarian; details: 10 µM unless noted
[15] = tested on: SK-OV-3 ovarian; details: 10 µM unless noted
[16] = tested on: OVCAR-3 ovarian; details: 10 µM unless noted
[17] = tested on: HS 578T breast; details: 10 µM unless noted
[18] = tested on: NCI/ADR-RES ovarian; details: 10 µM unless noted
[19] = tested on: IGROV1 ovarian; details: 10 µM unless noted
[20] = tested on: OVCAR-4 ovarian; details: 10 µM

Measured: growth

Cc1cc(SC#N)ncn1
inactive: [1] 66.9% | [2] 101% | [3] 94.9% | [4] 96.2% | [5] 101% | [6] 98.4% | [7] 98.9% | [8] 102% | [9] 88% | [10] 109% | [11] 109% | [12] 101% | [13] 96.2% | [14] 115% | [15] 105% | [16] 100% | [17] 105% | [18] 103%

COC(=O)c1cc2c(=O)[nH]cc3c2c(n1)CCC3
inactive: [1] 95.2% | [2] 101% | [3] 97.2% | [4] 75.4% | [5] 106% | [6] 105% | [7] 97.4% | [8] 104% | [9] 103% | [10] 100% | [11] 113% | [12] 76.2% | [13] 105% | [14] 99.8% | [15] 100% | [16] 99.1% | [17] 109% | [18] 108%

Fc1ccc(NC(=S)c2ccccc2)cc1
inactive: [1] 98.3% | [2] 97.5% | [3] 103% | [4] 88.9% | [5] 94.5% | [6] 102% | [7] 89.8% | [8] 72.8% | [9] 94.6% | [10] 99.9% | [11] 102% | [12] 89% | [13] 102% | [14] 94.5% | [15] 117% | [19] 106% | [17] 101% | [18] 108%

CCOC(=O)C(C(C)=O)c1nc2sc3cc(Cl)c(Cl)cc3n2c(=O)c1C#N (configuration not stated)
inactive: [1] 108% | [2] 86% | [3] 98.8% | [4] 58.4% | [5] 145% | [6] 101% | [7] 96.2% | [8] 142% | [9] 96.7% | [10] 89.6% | [11] 105% | [12] 98.6% | [13] 92.8% | [14] 122% | [15] 83.2% | [16] 112% | [17] 114% | [18] 106%

CCOc1ccccc1/C=N\Nc1ccc(S(=O)(=O)c2ccc(N/N=C/c3ccccc3OCC)cc2)cc1
inactive: [1] 103% | [2] 90.7% | [3] 93.5% | [4] 66.5% | [5] 126% | [6] 88.7% | [7] 67.2% | [8] 113% | [9] 94.7% | [10] 80.8% | [11] 94.8% | [12] 81.3% | [13] 93.1% | [14] 95% | [15] 87.6% | [19] 76% | [18] 92.8%
active: [17] -24.9%

O=C(N[C@@H]1CCCc2ccccc21)[C@H](CCC(=O)N1CCN(C2CCCCC2)CC1)N1C(=O)[C@@H](N2C(=O)OC[C@@H]2c2ccccc2)[C@H]1/C=C/c1ccccc1
inactive: [1] 20.6% | [2] 51.2% | [3] 25.4% | [4] 21% | [5] 47% | [6] 36.4% | [7] 37.9% | [8] 31.8% | [9] 22.8% | [13] 54.4% | [14] 93.5% | [20] 36.8% | [15] 70.6% | [19] 49.3% | [16] 32.5% | [17] 48.1% | [18] 33.3%
active: [11] -25.1% | [12] -13.9%

CN(C)C(=S)Sc1ccc([N+](=O)[O-])cc1[N+](=O)[O-]
active: [6] -44.4% | [7] 4.43% | [9] 4.55% | [11] 7.64% | [19] 1.54% | [16] 1.07%
inactive: [1] 57.8% | [2] 82.4% | [3] 41.8% | [4] 16.7% | [5] 67.8% | [8] 80.5% | [12] 27.7% | [13] 18.7% | [14] 72.9% | [20] 20.8% | [15] 93.1% | [17] 97.5% | [18] 40.8%

CC1(C)CC(=O)c2c(ccc(C(=O)C[C@@H](N)CO)c2N)O1
active: [1] 9.07% | [7] 4.82% | [8] -70.4% | [12] 0.0254% | [13] 7.69% | [16] 0.385%
inactive: [2] 80.7% | [3] 14.8% | [4] 25.1% | [5] 61.4% | [6] 36.3% | [9] 13% | [10] 21% | [11] 14.7% | [14] 49.8% | [19] 12.9% | [17] 84.7% | [18] 35%

N#C/C(C(=O)c1ccccc1)=C1/C(=O)Nc2ccccc21
inactive: [1] 106% | [2] 99.4% | [3] 93.1% | [4] 73.4% | [5] 118% | [6] 98% | [7] 78.8% | [8] 89% | [9] 103% | [10] 90.4% | [11] 112% | [12] 112% | [13] 97.2% | [14] 101% | [15] 85.3% | [19] 86.1% | [16] 108% | [17] 91.4% | [18] 103%

CSc1cccc([N+](=O)[O-])c1
inactive: [1] 106% | [2] 103% | [3] 86.2% | [4] 95.7% | [5] 108% | [6] 102% | [7] 101% | [8] 121% | [9] 90.3% | [10] 107% | [11] 107% | [12] 96.8% | [13] 107% | [14] 101% | [15] 97.8% | [19] 101% | [16] 110% | [17] 107% | [18] 109%

CC[C@]12C=CCN3CC[C@@]4(c5ccc(OC)cc5N(C)[C@H]4[C@@](O)(C(=O)OC)[C@@H]1OC(=O)CCC(=O)N[C@H](Cc1c[nH]c4ccccc14)C(=O)OC)[C@@H]32
active: [1] -48.8% [100 µM] | [2] -58.7% [100 µM] | [3] -68.7% [100 µM] | [4] -55.5% [100 µM] | [5] -38.7% [100 µM] | [6] -64.7% [100 µM] | [7] -71% [100 µM] | [8] -49.9% [100 µM] | [9] 7.07% [100 µM] | [10] -12.4% [100 µM] | [12] 0.693% [100 µM] | [13] 0.282% [100 µM] | [14] -58.1% [100 µM] | [15] -18.1% [100 µM] | [19] -38.7% [100 µM] | [16] -48.8% [100 µM] | [17] -43.8% [100 µM] | [18] -30.7% [100 µM]
inactive: [11] 26% [100 µM]

C#CCNC(=O)CC[C@@H](C)[C@H]1CC[C@H]2[C@@H]3CC[C@@H]4CC(=O)CC[C@]4(C)[C@H]3CC[C@]12C
active: [1] -57.1% [100 µM] | [2] -31.8% [100 µM] | [3] -72% [100 µM] | [4] -92.6% [100 µM] | [5] -16.8% [100 µM] | [6] -86.2% [100 µM] | [7] -59.4% [100 µM] | [8] -23.9% [100 µM] | [9] -34% [100 µM] | [10] -18.4% [100 µM] | [12] -32.9% [100 µM] | [13] -21.7% [100 µM] | [14] -45.4% [100 µM] | [19] -64% [100 µM] | [16] -72.6% [100 µM] | [17] -28.3% [100 µM] | [18] -28.7% [100 µM]
inactive: [11] 24.9% [100 µM] | [15] 11.3% [100 µM]

Cn1cc(-c2noc(C(=O)c3cn(C)c4ncc(Br)cc34)n2)c2ccccc21
inactive: [1] 95.4% | [2] 85.5% | [3] 94.8% | [4] 79.3% | [5] 107% | [6] 102% | [7] 89.5% | [8] 75.3% | [10] 105% | [11] 95.6% | [12] 84.6% | [13] 101% | [14] 90.2% | [19] 87.8% | [16] 106% | [17] 99.7% | [18] 106%
active: [9] -49.1%

C=C(C)[C@@H]1CC[C@]2(C(N)=O)CC[C@]3(C)[C@H](CC[C@@H]4[C@@]5(C)C/C(=C/c6cccnc6)[C@H](O)C(C)(C)[C@@H]5CC[C@]43C)[C@@H]12
inactive: [2] 33.8% [100 µM] | [3] 20% [100 µM] | [4] 12.2% [100 µM] | [5] 32.5% [100 µM] | [7] 10.7% [100 µM] | [8] 61.9% [100 µM] | [11] 12.8% [100 µM] | [12] 13.1% [100 µM] | [13] 21.9% [100 µM] | [14] 14.1% [100 µM] | [15] 31.6% [100 µM] | [19] 17.5% [100 µM] | [16] 29.1% [100 µM] | [17] 43.2% [100 µM] | [18] 11.3% [100 µM]
active: [1] -13.2% [100 µM] | [6] 9.24% [100 µM] | [9] 5.5% [100 µM] | [10] 1.99% [100 µM]

N#CC1C(=O)NC(c2ccccc2[N+](=O)[O-])c2sc3c(F)cccc3c21 (configuration not stated)
inactive: [1] 82.6% | [2] 64.8% | [3] 78.1% | [4] 53.8% | [5] 41.1% | [6] 65.8% | [9] 86.9% | [10] 86.6% | [11] 67.9% | [12] 41.3% | [13] 75% | [15] 72.8% | [18] 68.5%
active: [7] 5.27% | [8] -60.7% | [14] -15.1% | [19] 0.306% | [16] -14.5%
